The inhibition is the change of the read-out against control, counted positive when it falls.

Assay [1] deals with Regulator of G-protein signaling 16 (Homo sapiens) (UniProt O15492). Description: modulators of RGS–Galpha-o binding, primary screen, biochemical, multiplexed beads, flow cytometry, RGS4/7/8/16/19 (AID 1504).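 Note: fluorescently labeled Galpha-o bound to GDP with aluminium fluoride binding biotinylated RGS beads.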 As to conditions: multiplexed bead flow cytometry, measured here: RGS16 interaction, at 10 µM. On the technique in general: A flow cytometer gives signals particle by particle.

For assay [2], the target named is Regulator of G-protein signaling 19 (Homo sapiens) (UniProt P49795). The description is as above. Particulars: multiplexed bead flow cytometry, measured here: RGS19 interaction, at 10 µM.
For assay [3], the target named is Regulator of G-protein signaling 7 (Homo sapiens) (UniProt P49802). The assay is described as above. Particulars: multiplexed bead flow cytometry, measured here: RGS7 interaction, at 10 µM.
Assay [4] concerns the target Regulator of G-protein signaling 8 (Homo sapiens) (UniProt P57771). The description is as above. Particulars: multiplexed bead flow cytometry, measured here: RGS8 interaction, at 10 µM.
Assay [5] in a line: disruption of biotin probe capture by avidin, counter-screen for RGS protein interaction modulators, biochemical, flow cytometry, bead-based (AID 1783;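 active = inhibition above 50%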;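 note: median green fluorescence of gated singlet beads compared with DMSO control wells; 0% = DMSO wells and 100% = complete loss of bead fluorescence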). As to conditions: streptavidin beads, fluorescein-biotin binding; at 10 µM, stronger effect = higher value.
Assay [6] deals with Guanine nucleotide-binding protein G(o) subunit alpha (Homo sapiens) (UniProt P09471). Description: RGS8-Galphao binding modulators, confirmation, biochemical, multiplexed bead flow cytometry, single concentration (AID 1836; in the data active = binding response below about 72% or above about 130%; inactive = in between;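 note: Galphao activated as GDP AlF4 complex before binding bead RGS8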). Particulars: bead-based flow cytometry RGS8-Galphao binding, fluorescence; at 10 µM; actives lie on both sides.
Chain of Guanine nucleotide-binding protein G(o) subunit alpha (Homo sapiens) (P09471 whole entry, looked up): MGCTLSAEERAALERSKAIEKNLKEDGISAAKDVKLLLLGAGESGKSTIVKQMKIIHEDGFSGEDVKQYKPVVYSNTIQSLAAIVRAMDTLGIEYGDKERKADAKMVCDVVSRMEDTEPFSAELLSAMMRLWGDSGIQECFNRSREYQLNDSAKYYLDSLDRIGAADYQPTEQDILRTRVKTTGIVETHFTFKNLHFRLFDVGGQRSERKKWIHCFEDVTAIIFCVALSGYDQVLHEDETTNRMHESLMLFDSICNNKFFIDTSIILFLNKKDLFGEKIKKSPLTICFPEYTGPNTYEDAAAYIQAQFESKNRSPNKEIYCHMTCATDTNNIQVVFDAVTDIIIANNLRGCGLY
Assay [7] shares this target. Description: RGS7-Galphao binding modulators, confirmation, biochemical, multiplexed bead flow cytometry, single concentration (AID 1837; in the data active = response below about 75% or above about 130%; inactive = in between;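 note: fluorescent Galphao activated with GDP and aluminum fluoride binding bead-coupled RGS7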). As to conditions: bead-based flow cytometry RGS7-Galphao binding; at 10 µM; actives lie on both sides.
The target of assay [8] is Regulator of G-protein signaling 16 (Homo sapiens) + Guanine nucleotide-binding protein G(o) subunit alpha (Homo sapiens) (UniProt O15492+P09471). The assay is described as follows: modulators of RGS16-Galphao protein binding, confirmation, biochemical, single concentration, multiplexed bead flow cytometry (AID 1838; in the data active = response below about 74% or above about 130%; inactive = in between;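 note: Galphao activated as the GDP aluminium fluoride complex binding bead-coupled RGS16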). Particulars: bead-based flow cytometry, at 10 µM, actives lie on both sides.
Chain of Regulator of G-protein signaling 16 (Homo sapiens) + Guanine nucleotide-binding protein G(o) subunit alpha (Homo sapiens) (O15492 whole entry, looked up): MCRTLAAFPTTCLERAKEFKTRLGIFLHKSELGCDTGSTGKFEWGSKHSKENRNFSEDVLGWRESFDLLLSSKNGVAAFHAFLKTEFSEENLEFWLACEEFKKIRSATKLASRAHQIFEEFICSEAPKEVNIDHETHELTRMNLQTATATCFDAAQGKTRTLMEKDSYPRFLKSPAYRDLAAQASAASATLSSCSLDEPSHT
Chain of Regulator of G-protein signaling 16 (Homo sapiens) + Guanine nucleotide-binding protein G(o) subunit alpha (Homo sapiens) (P09471 whole entry, looked up): as the sequence (P09471 whole entry, looked up) above

Assay [9] addresses Guanine nucleotide-binding protein G(o) subunit alpha (Homo sapiens) (UniProt P09471). The assay is described as follows: modulators of RGS4-Galphao protein binding, confirmation, biochemical, single concentration, multiplexed bead flow cytometry (AID 1840). Particulars: at 10 µM, actives lie on both sides.
The target in assay [10] is Guanine nucleotide-binding protein G(o) subunit alpha (Homo sapiens) + Regulator of G-protein signaling 19 (Homo sapiens) (UniProt P09471+P49795). The assay is described as follows: regulators of RGS19-Galphao binding, confirmation, biochemical, single point, multiplexed bead flow cytometry (AID 1841; in the data active = response below about 50% or above about 160%; inactive = in between;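 note: 100% = no compound control and 0% = blank background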). Particulars: bead-based flow cytometry RGS19-Galphao binding; at 10 µM; actives lie on both sides.
Chain of Guanine nucleotide-binding protein G(o) subunit alpha (Homo sapiens) + Regulator of G-protein signaling 19 (Homo sapiens) (P09471 whole entry, looked up): as above
Chain of Guanine nucleotide-binding protein G(o) subunit alpha (Homo sapiens) + Regulator of G-protein signaling 19 (Homo sapiens) (P49795 whole entry, looked up): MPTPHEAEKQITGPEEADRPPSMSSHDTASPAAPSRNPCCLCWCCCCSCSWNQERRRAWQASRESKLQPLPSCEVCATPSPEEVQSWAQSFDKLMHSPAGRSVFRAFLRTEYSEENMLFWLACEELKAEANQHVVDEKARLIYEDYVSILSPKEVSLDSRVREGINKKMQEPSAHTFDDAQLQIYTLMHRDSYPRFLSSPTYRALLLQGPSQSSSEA

Molecules are shown by their SMILES. Some of the results follow. Active and inactive are the calls of the source. Cut-off read from the data, not from the text of the source, unless noted: active = binding response below about 74% or above about 130%; inactive = in between.

In the case of `COC(=O)c1ccccc1OCC(=O)N1CCN(c2ccc(Cl)cc2)CC1`, in assay [1], the RGS16–Galpha-o binding response was found to be 461%. The RGS19–Galpha-o binding response in assay [2] came to 7560%. In addition, in assay [3], the RGS7–Galpha-o binding response was found to be 290%. The RGS8–Galpha-o binding response in [4] worked out at 132%.
Turning to `CCCn1nnnc1NC(=O)COc1ccc(Cl)cc1C`, the RGS16–Galpha-o binding response in assay [1] is 2.27%. Moreover, the RGS19–Galpha-o binding response in assay [2] was -359%. For the same molecule, the RGS7–Galpha-o binding response in [3] came out at 17.1%. This molecule showed an RGS8–Galpha-o binding response in [4] of 11.9%.
Regarding `CN1CCN(C(CNS(=O)(=O)c2cccs2)c2cccnc2)CC1` (centres undefined), in assay [1], the RGS16–Galpha-o binding response is -5.62%. Also, the RGS19–Galpha-o binding response in assay [2] is 168%. Besides, the RGS7–Galpha-o binding response in assay [3] was -9.98%. This molecule also had an RGS8–Galpha-o binding response in assay [4] of 10.6%.
Taken in the same sequence, the figures for `CCOc1ccccc1NC(=O)c1cc(S(=O)(=O)N2CCC3(CC2)OCCO3)ccc1F` were 4.15%, 139%, 15.2% and 33%.
Take `COc1ccc(C(=O)NNc2cc(C)nc(NNC(=O)c3ccc(OC)cc3)n2)cc1`: the RGS16–Galpha-o binding response in assay [1] turned out to be 4.94%. Besides, the RGS19–Galpha-o binding response in assay [2] stood at 167%. Also, the RGS7–Galpha-o binding response in assay [3] was determined as 72.3%. Also, in [4], the RGS8–Galpha-o binding response came to 54%. For the same molecule, in assay [5], the inhibition was 1.4% (inactive). Besides, the binding response (% of control) in assay [6] was 108% (inactive); in assay [9], 110% (inactive). The response (percent of control binding) is 115% (inactive) in [7] and 107% (inactive) in assay [10]. In addition, the response (% of control binding) in assay [8] is 111% (inactive).
For the molecule `CCN(CC)CCOc1ccc2c(c1)C(=NNC(=O)c1ccccn1)c1cc(OCCN(CC)CC)ccc1-2`, the RGS16–Galpha-o binding response in [1] was 203%. The RGS19–Galpha-o binding response in assay [2] is 146%. Further, the RGS7–Galpha-o binding response in [3] is 216%. The molecule further returned an RGS8–Galpha-o binding response in assay [4] of 154%.
Turning to `CSc1ccc(CN2C(=O)NC3(CCCCCC3)C2=O)cc1`, the RGS16–Galpha-o binding response in [1] was 99.1%. In addition, in [2], the RGS19–Galpha-o binding response was 1890%. The RGS7–Galpha-o binding response in assay [3] stood at 219%. Further, the RGS8–Galpha-o binding response in assay [4] is 97.9%. In assay [5], the inhibition is -1.7% (inactive). Further, the binding response (% of control) is 96.3% (inactive) in assay [6] and 97.1% (inactive) in assay [9]. The values for the response (percent of control binding) in [7] and in assay [10] were 94.7% (inactive) and 108% (inactive), respectively. Besides, in assay [8], the response (% of control binding) is 96.5% (inactive).
Take `Cc1ccc(-n2c(SCC(=O)Nc3ncc(Cl)cc3Cl)nc3ccccc32)cc1`: the RGS16–Galpha-o binding response in [1] is 13.7%. For the same molecule, the RGS19–Galpha-o binding response in assay [2] was found to be 134%. In [3], the RGS7–Galpha-o binding response was 83.7%. The RGS8–Galpha-o binding response in assay [4] amounted to 76.9%. Further, the inhibition in assay [5] was 1% (inactive). For the same molecule, the binding response (% of control) in assay [6] is 103% (inactive); in [9], 104% (inactive). Further, the response (percent of control binding) in [7] was 105% (inactive); in assay [10], 113% (inactive). Also, in assay [8], the response (% of control binding) is 103% (inactive).
`CCOC(=O)C1Sc2[nH]c(=O)sc2C(c2ccc(Cl)cc2)C1C(=O)OCC` (centres undefined): the RGS16–Galpha-o binding response in assay [1] was -39.2%. The RGS19–Galpha-o binding response in assay [2] came out at 128%. The RGS7–Galpha-o binding response in assay [3] is -17.7%. The RGS8–Galpha-o binding response in assay [4] came out at 7.38%.
With `CCC(=O)N1CCC(C(N)=O)(N2CCCCC2)CC1`, the RGS16–Galpha-o binding response in assay [1] was found to be 417%. Further, the RGS19–Galpha-o binding response in assay [2] is 90.3%. Also, the RGS7–Galpha-o binding response in [3] stood at 161%. This molecule also came in with an RGS8–Galpha-o binding response in [4] of 163%. Moreover, the inhibition in [5] was 2% (inactive). Further, the binding response (% of control) was 93.5% (inactive) in assay [6] and 94.8% (inactive) in assay [9]. For the same molecule, the response (percent of control binding) in [7] was 90.7% (inactive); in [10], 88.3% (inactive). Besides, the response (% of control binding) in assay [8] is 94.8% (inactive).
Consider `Cc1ccccc1NC(=S)N(CCCN1CCOCC1)Cc1cccs1`, for which the RGS16–Galpha-o binding response in assay [1] stood at 181%. Besides, the RGS19–Galpha-o binding response in assay [2] came to 80%. Further, in [3], the RGS7–Galpha-o binding response stood at 106%. The same molecule yielded an RGS8–Galpha-o binding response in assay [4] of 118%. The inhibition in assay [5] was 2.8% (inactive). In addition, the results for the binding response (% of control) in assay [6] and in [9] were 104% (inactive) and 102% (inactive), respectively. Further, the results for the response (percent of control binding) in [7] and in assay [10] were 102% (inactive) and 107% (inactive), respectively. The response (% of control binding) in [8] is 104% (inactive).
Take `Cc1cc(=O)n2[nH]c(-c3sccc3-n3c(C)ccc3C)cc2n1`: the RGS16–Galpha-o binding response in [1] came to 44.4%. Also, the RGS19–Galpha-o binding response in assay [2] was 5890%. In addition, in assay [3], the RGS7–Galpha-o binding response was -34.3%. In addition, the RGS8–Galpha-o binding response in assay [4] was determined as 61.1%. Moreover, in assay [5], the inhibition is -1.8% (inactive). The binding response (% of control) in assay [6] was 103% (inactive); in assay [9], 89.2% (inactive). The response (percent of control binding) in [7] is 86.4% (inactive); in [10], 80.1% (inactive). Moreover, the response (% of control binding) in [8] was 95.8% (inactive).
